For 15 compounds, fluorescence interference ratio results are on record in PubChem BioAssay AID720487 (Milwaukee Institute for Drug Discovery, 2013).

The other results are listed elsewhere or left out. Activity calls are given as the source filed them.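 The calls were made as follows: active = fluorescence interference ratio at or above 1.2, signal boosting, or at or below 0.8, signal quenching; inactive = ratio between 0.8 and 1.2.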

The test in a line: signal quenchers or enhancers, Cy5-oligo/SSB – biochemical, E. coli SSB, selected ChemBridge compounds, artefact control for HCV NS3 helicase inhibitor project (AID 720487).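 Also: ratio of compound well signal to mean negative control signal so 1 means no effect.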 The conditions noted are these: Cy5-dT15/E. coli SSB fluorescence interference; at 100 µM; actives lie on both sides.
As to `O=c1c2c(nc3cc(-c4cccc(F)c4)[nH]n13)CCS2`, the fluorescence interference ratio was 0.862 (inactive). The same measure for `Cc1ccc(C(=O)C[n+]2cc(-c3ccccc3)n3c2CCCCC3)cc1`: 1.01 (inactive). As to `COc1cc(C=C2C(=O)NC(=O)NC2=O)ccc1OCCOc1ccc([N+](=O)[O-])cc1`, the fluorescence interference ratio is 0.897 (inactive). In the case of `CCOc1ccc(C=C2C(=O)NC(=O)NC2=O)cc1Cl`, the fluorescence interference ratio is 0.963 (inactive). For the compound `COc1cc(/C(O)=C(\C#N)c2nc3ccccc3n2C)cc(OC)c1OC`, the fluorescence interference ratio is 0.913 (inactive). As to `O=C(NC(=S)Nc1ccc(-c2nc3cc(Cl)ccc3o2)cc1)c1ccco1`, the fluorescence interference ratio is 0.991 (inactive). For `COc1ccc(C(=O)Oc2ccc3oc(=O)cc(C)c3c2)cc1OC`, the fluorescence interference ratio is 0.977 (inactive). `O=C1NC(=O)C(=Cc2cc([N+](=O)[O-])cc(Br)c2O)C(=O)N1`: the fluorescence interference ratio was 0.896 (inactive).

On to `C=CCN1C(=O)/C(=C\c2cc(OC)c(O)c([N+](=O)[O-])c2)C(=O)NC1=S`, for which the fluorescence interference ratio is 0.902 (inactive). As for `CCN(CC)c1ccc(C=C2C(=O)N(C)C(=O)N(C)C2=O)c(O)c1`, the fluorescence interference ratio is 1.15 (inactive). As to `Cc1ccc(C(=O)NCCNc2ccc([N+](=O)[O-])cc2)cc1`, the fluorescence interference ratio is 0.915 (inactive). The same measure for `COc1ccc(N2C(=O)C=CC2=O)c([N+](=O)[O-])c1`: 1 (inactive); for `CC(C)(C)N1C(=O)NC(=O)C(=Cc2cccs2)C1=O`: 0.954 (inactive). In the case of `N#Cc1c(N)nc2sc(C(=O)Nc3ccccc3)c(N)c2c1-c1ccco1` it was 1.02 (inactive); in that of `CCN(CC)c1ccc(NC(=O)/C(=C\c2ccccc2)NC(C)=O)cc1`, 1.22 (active).
